Activity calls are given as the source filed them. Unless noted, the call rests on the fitted dose curve.
Experiments:
[1] = biological target: Estrogen receptor (Homo sapiens) (UniProt P03372); test: qHTS assay for small molecule antagonists of estrogen receptor alpha signaling (AID 588513; active means well fitted curve in the direction sought with a large enough effect in the signal ratio, with a control signal flat, not every such curve was filed as active; inconclusive means small, poorly fitted or top-dose-only effect, or effect the other way, or a change in a side signal; inactive means no such curve, though single readings can be large or run the other way; the % refers to the signal ratio; further: potency means the concentration at half of the fitted maximal effect)
Estrogen receptor (Homo sapiens), sequence (P03372 whole entry, looked up): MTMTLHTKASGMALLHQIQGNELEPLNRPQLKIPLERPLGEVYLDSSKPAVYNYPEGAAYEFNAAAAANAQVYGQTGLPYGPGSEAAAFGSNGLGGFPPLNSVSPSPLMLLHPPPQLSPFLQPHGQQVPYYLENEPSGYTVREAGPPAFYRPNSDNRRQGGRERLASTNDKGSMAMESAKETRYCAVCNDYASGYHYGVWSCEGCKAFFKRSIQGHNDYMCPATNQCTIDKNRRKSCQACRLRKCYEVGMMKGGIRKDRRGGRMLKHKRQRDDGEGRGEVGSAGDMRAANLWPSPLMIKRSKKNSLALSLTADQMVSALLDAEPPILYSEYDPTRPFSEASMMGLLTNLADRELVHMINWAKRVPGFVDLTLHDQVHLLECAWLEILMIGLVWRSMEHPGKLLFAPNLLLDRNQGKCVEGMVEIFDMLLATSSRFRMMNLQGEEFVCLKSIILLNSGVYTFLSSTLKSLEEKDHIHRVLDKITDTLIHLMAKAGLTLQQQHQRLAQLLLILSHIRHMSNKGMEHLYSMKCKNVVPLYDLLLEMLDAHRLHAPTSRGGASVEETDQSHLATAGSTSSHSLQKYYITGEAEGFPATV
Procedure, shortened: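 ER-alpha-UAS-bla GripTite HEK 293 cells in medium with 2% charcoal/dextran-treated FBS were preincubated 4 h at 37 C, dosed with compound (1:2 titration), stimulated with 0.5nM 17-beta-estradiol for 18 h, then read by CCF4 beta-lactamase fluorescence.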

[2] = biological target: Estrogen receptor (Homo sapiens) (UniProt P03372); test: qHTS assay for small molecule agonists of estrogen receptor alpha signaling (AID 588514);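 further: 0% = vehicle only and 100% = reference agonist; nearly all actives have a fitted effect of over 70% in size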
Procedure, shortened: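 Fluorescence from CCF4 cleavage reports ER-alpha-driven beta-lactamase expression in HEK 293 cells treated 18 hrs at 37 C. Data normalized to 17-beta-estradiol (20 nM) and DMSO, fitted to Hill equation.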

[3] = biological target: Peroxisome proliferator-activated receptor delta (Homo sapiens) (UniProt Q03181); test: qHTS assay for small molecule agonists of peroxisome proliferator-activated receptor delta signaling (AID 588534);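 further: 0% = DMSO basal wells and 100% = positive control agonist at 10 µM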
Peroxisome proliferator-activated receptor delta (Homo sapiens), sequence (Q03181 whole entry, looked up): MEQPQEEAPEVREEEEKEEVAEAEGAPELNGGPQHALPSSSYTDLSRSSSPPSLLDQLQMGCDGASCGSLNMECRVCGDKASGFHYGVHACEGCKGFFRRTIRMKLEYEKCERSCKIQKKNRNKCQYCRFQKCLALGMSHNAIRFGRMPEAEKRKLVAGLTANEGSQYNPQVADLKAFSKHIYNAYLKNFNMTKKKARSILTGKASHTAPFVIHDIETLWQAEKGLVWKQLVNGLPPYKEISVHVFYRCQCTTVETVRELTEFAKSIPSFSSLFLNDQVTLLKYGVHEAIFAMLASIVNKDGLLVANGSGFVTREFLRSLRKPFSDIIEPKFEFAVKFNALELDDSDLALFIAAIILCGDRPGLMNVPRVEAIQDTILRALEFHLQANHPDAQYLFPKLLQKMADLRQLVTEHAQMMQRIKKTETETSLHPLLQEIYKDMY
Procedure, shortened: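 EC50 and efficacy values derive from Hill fits of a concentration series in a beta-lactamase reporter cell assay. Exposure is 18 hrs at 37 C, with CCF4 fluorescence as the readout.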

[4] = qHTS assay for small molecule antagonists of peroxisome proliferator-activated receptor delta signaling (AID 588535); details: HEK293T PPARd-UAS-bla, beta-lactamase FRET ratio, 18 h; 460 nm channel;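 further: cells co-treated with a PPAR-delta agonist as stimulator during compound exposure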
Procedure, shortened: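 Beta-lactamase reporter read-out (405 nm excitation, 460/530 nm emission) after CCF4 loading for 2 hrs at RT. HEK293T PPAR-delta-UAS-bla cells, 2% charcoal/dextran FBS, compounds for 18 hrs at 37 C. Hill fit gave IC50 and efficacy.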

[5] = biological target: Peroxisome proliferator-activated receptor gamma (Homo sapiens) (UniProt P37231); test: qHTS assay for small molecule antagonists of peroxisome proliferator-activated receptor gamma signaling (AID 588537; active means well fitted inhibition curve with a large enough effect in the signal ratio, with a control signal flat, not every such curve was filed as active; inconclusive means small, poorly fitted or top-dose-only effect, or effect the other way, or a change in a side signal; the % refers to the signal ratio;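 further: reporter cells co-stimulated with 50 nM rosiglitazone agonist during compound treatment; % of control where 0% means no effect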)
Peroxisome proliferator-activated receptor gamma (Homo sapiens), sequence (P37231 whole entry, looked up): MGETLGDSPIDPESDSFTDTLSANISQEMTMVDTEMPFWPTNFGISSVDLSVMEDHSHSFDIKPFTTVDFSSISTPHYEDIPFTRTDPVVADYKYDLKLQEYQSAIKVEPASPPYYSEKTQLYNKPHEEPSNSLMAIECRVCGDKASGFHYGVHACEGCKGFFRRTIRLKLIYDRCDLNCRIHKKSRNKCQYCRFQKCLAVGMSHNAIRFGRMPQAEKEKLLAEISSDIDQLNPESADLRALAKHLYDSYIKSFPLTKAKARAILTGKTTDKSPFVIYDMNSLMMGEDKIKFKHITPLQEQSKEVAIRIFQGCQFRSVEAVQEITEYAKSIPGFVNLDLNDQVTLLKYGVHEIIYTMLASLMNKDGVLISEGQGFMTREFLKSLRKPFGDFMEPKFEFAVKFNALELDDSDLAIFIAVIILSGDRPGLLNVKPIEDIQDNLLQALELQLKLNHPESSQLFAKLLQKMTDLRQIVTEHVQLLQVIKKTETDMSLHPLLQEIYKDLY
Procedure, shortened: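 Read-out: CCF4 fluorescence (ex 405, em 460/530 nm) after 2 h at RT. Cells were HEK293 carrying a UAS-bla reporter and treated 16 h at 37 C with compound plus rosiglitazone (50 nM final). Normalized to rosiglitazone and DMSO.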

[6] = biological target: Vitamin D3 receptor (Homo sapiens) (UniProt P11473); test: qHTS assay for small molecule antagonists of vitamin D receptor signaling (AID 588541);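 further: receptor activated by calcitriol during compound treatment; series mostly up to about 77 µM; on the % scale 0 is the no-effect control and ±100 the full control effect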
Vitamin D3 receptor (Homo sapiens), sequence (P11473 whole entry, looked up): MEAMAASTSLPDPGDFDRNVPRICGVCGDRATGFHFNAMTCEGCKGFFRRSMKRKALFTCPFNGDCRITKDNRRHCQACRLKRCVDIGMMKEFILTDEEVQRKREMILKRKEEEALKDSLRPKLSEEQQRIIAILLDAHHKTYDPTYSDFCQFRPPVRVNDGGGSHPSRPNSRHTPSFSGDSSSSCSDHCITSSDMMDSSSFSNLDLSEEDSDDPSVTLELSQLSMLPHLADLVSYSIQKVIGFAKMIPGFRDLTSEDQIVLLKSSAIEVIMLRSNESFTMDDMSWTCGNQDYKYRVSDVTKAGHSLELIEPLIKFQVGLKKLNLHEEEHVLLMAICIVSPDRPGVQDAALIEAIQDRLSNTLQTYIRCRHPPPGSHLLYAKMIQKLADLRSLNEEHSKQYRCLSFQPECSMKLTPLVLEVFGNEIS
Procedure, shortened: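 VDR-UAS-bla HEK293T cells in 2% charcoal-stripped FBS were stimulated with 1-alpha,25-dihydroxyvitamin D3 (3 nM final) plus compound for 16 h at 37 C. The beta-lactamase CCF4 readout was normalized to 50 nM agonist and DMSO, and Hill fits gave IC50.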

[7] = biological target: Thyroid hormone receptor beta (Homo sapiens) (UniProt P10828); test: qHTS assay for small molecule agonists of thyroid hormone receptor beta signaling (AID 588545);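 further: 0% = DMSO only and 100% = 10 nM T3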
Thyroid hormone receptor beta (Homo sapiens), sequence (P10828 whole entry, looked up): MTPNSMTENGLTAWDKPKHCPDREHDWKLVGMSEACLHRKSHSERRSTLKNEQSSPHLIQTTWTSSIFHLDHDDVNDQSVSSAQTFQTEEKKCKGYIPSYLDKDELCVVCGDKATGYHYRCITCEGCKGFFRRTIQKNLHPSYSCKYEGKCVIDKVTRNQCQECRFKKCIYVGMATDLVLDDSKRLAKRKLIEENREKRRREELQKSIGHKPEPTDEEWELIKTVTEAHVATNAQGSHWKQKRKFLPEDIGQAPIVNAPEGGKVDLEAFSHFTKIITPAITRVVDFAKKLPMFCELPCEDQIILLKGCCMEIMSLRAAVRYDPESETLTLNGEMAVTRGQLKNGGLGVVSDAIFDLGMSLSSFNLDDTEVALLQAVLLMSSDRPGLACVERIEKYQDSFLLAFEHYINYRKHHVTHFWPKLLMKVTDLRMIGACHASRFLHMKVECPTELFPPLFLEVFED
Procedure, shortened: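 Efficacy and EC50 values derive from Hill fits of qHTS titration data, normalized to 10 nM T3 and DMSO-only wells. HEK 293 reporter cells were stimulated for 18 hrs at 37 C, with beta-lactamase activity measured by CCF4 fluorescence.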

[8] = qHTS assay for small molecule antagonists of retinoid X receptor alpha signaling (AID 588546; active means well fitted inhibition curve with a large enough effect in the signal ratio, with a control signal flat, not every such curve was filed as active; inconclusive means small, poorly fitted or top-dose-only effect, or effect the other way, or a change in a side signal; inactive means no such curve, though single readings can be large or run the other way; the % refers to the signal ratio;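 further: cells stimulated with 9-cis-retinoic acid as agonist; on the % scale 0 is the no-effect control and ±100 the full control effect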); details: HEK293T RXRa-UAS-bla, beta-lactamase ratio, antagonist mode; measured here: W530 green channel, cytotoxicity proxy
Procedure, shortened: (§1)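 Beta-lactamase reporter inhibition, read as CCF4 fluorescence ratio (ex 405, em 460/530 nm) after 2 h at RT. HEK293T UAS-bla cells, 2500/well, were stimulated with 9-cis-RA at 500 or 100 nM final alongside test compound for 18 h at 37 C.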

[9] = biological target: Retinoic acid receptor RXR-alpha (Homo sapiens) (UniProt P19793); test: as above; details: HEK293T RXRa-UAS-bla, beta-lactamase ratio, antagonist mode
Retinoic acid receptor RXR-alpha (Homo sapiens), sequence (P19793 whole entry, looked up): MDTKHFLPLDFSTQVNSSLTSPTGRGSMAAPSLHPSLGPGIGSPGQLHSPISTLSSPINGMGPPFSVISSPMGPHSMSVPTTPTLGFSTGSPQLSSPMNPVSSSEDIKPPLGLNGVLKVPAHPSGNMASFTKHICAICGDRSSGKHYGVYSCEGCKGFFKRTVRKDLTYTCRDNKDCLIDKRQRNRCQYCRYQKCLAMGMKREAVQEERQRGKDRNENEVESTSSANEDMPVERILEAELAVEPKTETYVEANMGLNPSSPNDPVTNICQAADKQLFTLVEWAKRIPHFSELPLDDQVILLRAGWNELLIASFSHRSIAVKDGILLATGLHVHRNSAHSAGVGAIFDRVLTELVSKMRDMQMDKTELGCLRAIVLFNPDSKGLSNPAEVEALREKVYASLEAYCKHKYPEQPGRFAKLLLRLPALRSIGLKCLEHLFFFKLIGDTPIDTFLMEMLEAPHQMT
Procedure, shortened: as §1

[10] = qHTS assay for small molecule activators of the p53 signaling pathway (AID 651743; active means well fitted activation curve with a large enough effect in the signal ratio, not every such curve was filed as active; inconclusive means small, poorly fitted or top-dose-only effect, or a change in a side signal; the % refers to the signal ratio; further: series mostly up to about 92 µM; % of control where 0% means no effect); details: HCT-116 p53RE-bla, beta-lactamase FRET ratio, 16 h; activation: stronger effect = higher value
Procedure, shortened: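 Reporter: beta-lactamase driven by p53 response elements, stably integrated in HCT-116 cells. Cells seeded at 4,000/well, 5 h preincubation, compound (DMSO) 16 h at 37 C; B/G FRET substrate 2 h RT; fluorescence intensity read.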

[11] = biological target: Peroxisome proliferator-activated receptor alpha (Homo sapiens) (UniProt Q07869); test: qHTS assay for small molecule agonists of the peroxisome proliferator-activated receptor alpha (PPARalpha) signaling pathway (AID 651778; active means well fitted curve in the direction sought with a large enough effect; inconclusive means small, poorly fitted or top-dose-only effect, or another doubt; inactive means no such curve, though single readings can be large; an effect the other way counts as inactive or inconclusive; further: % of control where 0% means no effect); details: PathHunter PPARalpha complementation, chemiluminescence, 6 h; max response: stronger effect = higher value
Peroxisome proliferator-activated receptor alpha (Homo sapiens), sequence (Q07869 whole entry, looked up, the tested form may be a part): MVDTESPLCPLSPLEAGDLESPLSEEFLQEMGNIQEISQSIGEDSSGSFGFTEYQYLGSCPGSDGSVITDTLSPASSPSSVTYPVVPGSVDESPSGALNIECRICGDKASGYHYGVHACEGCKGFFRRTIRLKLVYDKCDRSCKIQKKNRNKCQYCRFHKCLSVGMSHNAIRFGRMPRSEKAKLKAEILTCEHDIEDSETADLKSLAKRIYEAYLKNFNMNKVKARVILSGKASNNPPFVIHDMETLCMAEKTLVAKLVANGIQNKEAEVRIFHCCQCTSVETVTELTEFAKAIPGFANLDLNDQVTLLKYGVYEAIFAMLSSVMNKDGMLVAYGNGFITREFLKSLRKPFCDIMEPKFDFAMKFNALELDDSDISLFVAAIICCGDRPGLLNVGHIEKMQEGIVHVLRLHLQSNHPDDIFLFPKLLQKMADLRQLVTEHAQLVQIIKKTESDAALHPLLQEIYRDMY
Procedure, shortened: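 Enzyme-fragment complementation assay in which ligand-bound PPARalpha translocates and forms an active enzyme that generates chemiluminescence. Cells were plated overnight, exposed to compound for 6 hr at 37 C, and then given detection reagent for 60 min at room temperature.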

[12] = qHTS assay for small molecule agonists of the antioxidant response element (ARE) signaling pathway measured by Nrf2-dependant transcriptional activity (AID 720636; active means well fitted curve in the direction sought with a large enough effect in the repeat runs; inconclusive means weak or mixed curves; inactive means no such curve, though single readings can be large; an effect the other way counts as inactive or inconclusive;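 further: HepG2 cells with an ARE-driven luciferase reporter; % of control where 0% means no effect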)
Procedure, shortened: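 We exposed ARE-luc HepG2 cells, seeded in assay medium with 1% dialyzed FBS and allowed 6 hr to adhere, to test compounds overnight (16 hr, 37 C) before measuring luciferase with ONE-Glo.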

[13] = qHTS assay for small molecule agonists of the antioxidant response element (ARE) signaling pathway measured by Nrf2-dependant transcriptional activity - cell viability counter screen (AID 720653; active means well fitted curve in the direction sought with a large enough effect in the repeat runs; inconclusive means weak or mixed curves; inactive means no such curve, though single readings can be large; an effect the other way counts as inactive or inconclusive; further: on the % scale 0 is the no-effect control and ±100 the full control effect); details: ARE-bla HepG2 viability, CellTiter-Glo ATP luminescence, 16 h; max response: stronger effect = lower value
Procedure, shortened: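 ARE-bla HepG2 cells treated with compounds for 16 h at 37C; this counter screen measures viability as intracellular ATP by CellTiter-Glo luminescence after 30 min at room temperature.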

[14] = qHTS assay for cell viability of HEK293 cells (AID 743288; active means well fitted curve in the direction sought with a large enough effect; inconclusive means small, poorly fitted or top-dose-only effect, or another doubt; inactive means no such curve, though single readings can be large; an effect the other way counts as inactive or inconclusive; further: on the % scale 0 is the no-effect control and ±100 the full control effect; nearly all actives have a fitted effect of over 50% in size); details: ATP luminescence (CellTiter-Glo), 18 h; max response: stronger effect = lower value
Procedure, shortened: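 After 18 h compound exposure at 37 C, parental HEK293 cells (2,000/well) are lysed with CellTiter-Glo and luminescence is read following 30 min at room temperature.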

[15] = qHTS assay for cell viability of the p53RE-bla HCT-116 cell line (AID 743292; active means well fitted curve in the direction sought with a large enough effect; inconclusive means small, poorly fitted or top-dose-only effect, or another doubt; inactive means no such curve, though single readings can be large; an effect the other way counts as inactive or inconclusive; further: on the % scale 0 is the no-effect control and ±100 the full control effect; nearly all actives have a fitted effect of over 55% in size)
Procedure, shortened: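 In this qHTS counter-screen, metabolically competent p53RE-bla HCT-116 cells were counted via their ATP content. Compounds were applied for 16 h at 37 C and luciferase-coupled luminescence was measured.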

[16] = biological target: Nuclear receptor subfamily 1 group I member 2 (Rattus norvegicus) (UniProt Q9R1A7); test: qHTS assay for small molecule activators of the rat pregnane X receptor (rPXR) signaling pathway (AID 651751; call rule not given here; further: 0% is about no effect); details: rPXR reporter cells, luciferase (One-Glo), 24 h
Nuclear receptor subfamily 1 group I member 2 (Rattus norvegicus), sequence (Q9R1A7 whole entry, looked up): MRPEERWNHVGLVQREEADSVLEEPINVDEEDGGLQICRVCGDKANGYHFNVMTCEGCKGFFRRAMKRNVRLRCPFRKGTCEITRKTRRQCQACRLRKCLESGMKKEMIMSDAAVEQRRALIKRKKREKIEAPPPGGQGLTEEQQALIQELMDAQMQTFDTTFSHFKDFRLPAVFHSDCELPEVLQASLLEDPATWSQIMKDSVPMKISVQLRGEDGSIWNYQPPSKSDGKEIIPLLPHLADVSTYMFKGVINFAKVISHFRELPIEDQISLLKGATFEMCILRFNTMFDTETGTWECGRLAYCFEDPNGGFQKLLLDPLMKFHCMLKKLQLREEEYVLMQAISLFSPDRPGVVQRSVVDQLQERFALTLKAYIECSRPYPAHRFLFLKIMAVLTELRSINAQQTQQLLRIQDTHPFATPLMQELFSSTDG

[17] = biological target: Peroxisome proliferator-activated receptor gamma (Homo sapiens) (UniProt P37231); test: qHTS assay for small molecule agonists of peroxisome proliferator-activated receptor gamma signaling (AID 588536; active means well fitted curve in the direction sought with a large enough effect in the signal ratio, with a control signal flat, not every such curve was filed as active; inconclusive means small, poorly fitted or top-dose-only effect, or effect the other way, or a change in a side signal; inactive means no such curve, though single readings can be large or run the other way; the % refers to the signal ratio;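 further: 0% = DMSO basal wells and 100% = rosiglitazone at 2 µM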)
Procedure, shortened: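 This is an agonist-mode beta-lactamase reporter assay in HEK293 PPAR-gamma-UAS-bla cells with 1% charcoal/dextran FBS. Compound titrations ran 16 h at 37 C before CCF4 detection. EC50 and efficacy are Hill fits scaled to 2 uM rosiglitazone (100%) and DMSO basal.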

[18] = biological target: Retinoic acid receptor RXR-alpha (Homo sapiens) (UniProt P19793); test: qHTS assay for small molecule agonists of retinoid X receptor alpha signaling (AID 588544);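 further: 0% = DMSO basal wells and 100% = reference agonist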
[19] = qHTS assay for environmental chemicals that activate the Aryl hydrocarbon Receptor (AhR) signaling pathway (AID 651777; active means well fitted curve in the direction sought with a large enough effect; inconclusive means small, poorly fitted or top-dose-only effect, or another doubt; inactive means no such curve, though single readings can be large; an effect the other way counts as inactive or inconclusive; further: % of control where 0% means no effect; nearly all actives have a fitted effect of over 15% in size); details: 1A2-DRE human hepatoma cells, luciferase, 24 h; activation: stronger effect = higher value
Procedure, shortened: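 Induction of CYP1A2 transcription through AhR is detected by luciferase in 1A2-DRE hepatoma cells. Compounds or DMSO act for 24 hr at 37 C before a 30 min One-Glo step at room temperature.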

[20] = biological target: Thyroid hormone receptor beta (Homo sapiens) (UniProt P10828); test: qHTS assay for small molecule antagonists of thyroid hormone receptor beta signaling (AID 588547; active means well fitted inhibition curve with a large enough effect in the signal ratio, with a control signal flat, not every such curve was filed as active; inconclusive means small, poorly fitted or top-dose-only effect, or effect the other way, or a change in a side signal; the % refers to the signal ratio;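 further: cells stimulated with 0.4 nM T3 agonist during compound exposure; series mostly up to about 77 µM; on the % scale 0 is the no-effect control and ±100 the full control effect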); details: TR-UAS-bla HEK293, beta-lactamase ratio, antagonist mode, 18 h
Procedure, shortened: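 TR-UAS-bla GripTite HEK293 cells in 2% charcoal/dextran FBS medium; compounds 0.59 nM to 92 uM with T3 at 0.4nM final, 18 h at 37 C. Beta-lactamase read by CCF4 fluorescence (460/530 nm); Hill fits gave IC50 and efficacy.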

CS(=O)(=O)c1cc(C(F)(F)F)ccc1C(=O)c1cnoc1C1CC1
51.3%: max response [4]
inactive: Potency [1] | Potency [2] | outcome [3] | Potency [5] | Potency [6] | Potency [7] | max response [9] -4.05% | activation [10] -1.28% | max response [11] -3.75% | Potency [12] | max response [13] -9.62% | max response [14] -14.1% | Potency [15] | max response [16] -4.39%
-9.9%: max response [8]

COc1nc(C)nc(NC(=O)NS(=O)(=O)c2ccccc2Cl)n1
-9.33%: max response [8]
inactive: Potency [1] | Potency [2] | Potency [17] | Potency [5] | Potency [6] | Potency [18] | Potency [7] | max response [9] -1.72% | activation [10] -1.02% | activation [19] 1.34% | max response [11] -1.56% | Potency [12] | max response [13] -0.816% | max response [14] -13% | Potency [15] | max response [16] -1.17%

C=C1CC[C@H](O)C/C1=C/C=C1\CCC[C@]2(C)[C@@H]([C@H](C)CCCC(C)C)CC[C@@H]12
active: Potency [1] 15.8 µM [inconclusive]

CCOP(=S)(OCC)Oc1ccc(S(C)=O)cc1 (stereo unspecified)
-64.2%: max response [4]
-3.81%: max response [8]
inactive: Potency [1] | outcome [3] | Potency [17] | Potency [5] | Potency [6] | Potency [18] | Potency [7] | max response [9] -34.4% | activity change % (negative = inhibition) [20] -4.14% | activation [19] 14.8% | max response [11] -1.54% | Potency [12] | max response [13] 6.57% | max response [14] -11.8% | Potency [15] | max response [16] 7.38%

Clc1ccc([C@@]2(Cn3cncn3)C[C@@H](Br)CO2)c(Cl)c1
-0.908%: max response [4]
-15.6%: max response [8]
inactive: Potency [1] | outcome [3] | Potency [17] | Potency [5] | Potency [6] | Potency [7] | max response [9] -32.6% | activity change % (negative = inhibition) [20] 11.5% | activation [19] 1.89% | max response [11] -2.47% | Potency [12] | max response [13] 2.35% | max response [14] -20.7% | Potency [15]

COP(=S)(OC)Oc1c(Cl)cc(C)cc1Cl
inactive: Potency [1] | outcome [3] | Potency [17] | Potency [5] | Potency [6] | Potency [18] | Potency [7] | max response [9] -12.7% | activity change % (negative = inhibition) [20] 7.32% | activation [10] 7.93% | max response [11] 5.67% | Potency [12] | max response [13] -1.53% | max response [14] -18.5% | Potency [15] | max response [16] 1.76%
-4.3%: max response [4]
-6.8%: max response [8]

COC(=O)c1sccc1S(=O)(=O)NC(=O)Nc1nc(C)nc(OC)n1
-1.17%: max response [8]
-31.9%: max response [4]
inactive: Potency [1] | outcome [3] | Potency [5] | Potency [6] | Potency [18] | Potency [7] | max response [9] -14.7% | activation [10] -3.25% | activation [19] 0.948% | max response [11] -0.482% | Potency [12] | max response [13] 2.61% | max response [14] -12% | Potency [15] | max response [16] 3.77%

CCN(CC)C(=O)C(C)Oc1cccc2ccccc12 (stereo unspecified)
-20.3%: max response [8]
inactive: Potency [1] | outcome [3] | Potency [17] | Potency [5] | Potency [18] | Potency [7] | max response [9] -6.13% | activity change % (negative = inhibition) [20] -8.01% | activation [10] -0.234% | max response [11] 0.442% | Potency [12] | max response [13] -4.78% | max response [14] -1.61% | Potency [15]

CC(=O)[C@H]1[C@H](C#N)C[C@H]2[C@@H]3CC=C4C[C@@H](O)CC[C@]4(C)[C@H]3CC[C@@]21C
inactive: Potency [1] | activity change % (negative = inhibition) [20] 6.3%

CC1=C(C(=O)Nc2ccccc2)SCCO1
-5.88%: max response [8]
inactive: Potency [2] | outcome [3] | Potency [17] | Potency [5] | Potency [6] | Potency [18] | Potency [7] | max response [9] -6.74% | activity change % (negative = inhibition) [20] 3.71% | activation [10] 1.21% | max response [11] -3.16% | max response [13] -4.21% | max response [14] -15.4% | Potency [15]

CCOP(N)(=O)Oc1ccc(SC)c(C)c1 (stereo unspecified)
inactive: Potency [2] | outcome [3] | Potency [17] | Potency [5] | Potency [6] | Potency [18] | Potency [7] | max response [9] -26.2% | activity change % (negative = inhibition) [20] -15.7% | activation [10] -1.01% | activation [19] 0.564% | max response [11] -3.39% | Potency [12] | max response [13] -8.16% | max response [14] -8.45% | Potency [15] | max response [16] 4.69%
-11.1%: max response [8]
41.4%: max response [4]

CCOP(=S)(OCC)Oc1nc(Cl)n(C(C)C)n1
inactive: Potency [1] | Potency [17] | Potency [5] | Potency [6] | Potency [7] | max response [9] 14.2% | activation [10] -5.02% | max response [11] 0.789% | Potency [12] | max response [13] -6.76% | max response [14] 6.35%
10.5%: max response [8]

Source: PubChem BioAssay (NCATS)
